The list shows a part of the results. Active and inactive are the calls of the source. Rule as the data show it: active = inhibition above about 39%; inactive = the rest.
Biological target: Cysteine protease ATG4B (Homo sapiens) (UniProt Q9Y4P1)
Test: ATG4B protease inhibitors, retest, confirmation, biochemical, fluorescence, single concentration (AID 504757)
Conditions: ATG4B protease fluorescent substrate cleavage assay; at 8.33 µM; hits give high values

Cysteine protease ATG4B (Homo sapiens), sequence (Q9Y4P1 whole entry, looked up): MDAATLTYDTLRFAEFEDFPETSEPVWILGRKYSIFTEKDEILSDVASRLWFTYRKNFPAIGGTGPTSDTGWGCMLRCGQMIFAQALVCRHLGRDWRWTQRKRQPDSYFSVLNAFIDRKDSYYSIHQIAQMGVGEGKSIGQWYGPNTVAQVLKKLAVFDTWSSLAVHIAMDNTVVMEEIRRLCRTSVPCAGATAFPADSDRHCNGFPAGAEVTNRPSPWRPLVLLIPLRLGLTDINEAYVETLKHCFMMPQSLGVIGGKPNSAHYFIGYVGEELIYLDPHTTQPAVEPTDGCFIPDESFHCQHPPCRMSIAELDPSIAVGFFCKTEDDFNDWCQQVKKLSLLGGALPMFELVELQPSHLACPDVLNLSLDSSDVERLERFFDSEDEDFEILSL

inhibition, active:
O=C1Nc2cc(Cl)c(Cl)cc2N(O)N1c1cc(Cl)cc(Cl)c1 64.3%, NC(=O)c1sc2nc3c(c(-c4ccccc4)c2c1N)CCC3 57.5%, CCCC1=Nc2cc(C(=O)NCc3ccco3)ccc2Sc2ccccc21 54.3%, Cc1ccc(-c2cc(C(=O)N3CCc4ccccc4C3)no2)cc1 66.7%, COc1ccc(/C=C2/SC(=O)N(CCCCCC(=O)Nc3ccccc3C(=O)O)C2=S)cc1 56.7%, Cc1ccc(-n2c(SCC(=O)N/N=C/C=C/c3ccccc3[N+](=O)[O-])nc3ccccc3c2=O)cc1 46.6%, Clc1ccccc1CSc1nnc(-c2ccco2)c(-c2ccco2)n1 64.1%, Cc1ccc(CSc2nc(-c3ccccc3)c(C#N)c(=O)[nH]2)cc1 54.3%, Cc1ccc(N=C2NC(=O)/C(=C/C=C/c3ccco3)S2)cc1C 66.8%, CN(C)Cc1ccc(F)cc1Sc1cc(Cl)ccc1Cl 67.4%, CCOC(=O)c1c(-c2ccccc2)oc2cc(Br)c(O)c(C=O)c12 79%, CCc1ccc2c(c1)C(c1ccc([N+](=O)[O-])cc1)=NNC(c1ccccc1)=N2 51.2%, CCOC(=O)C(C)Sc1nc2ccccc2c(=O)n1CC1CCCCC1 (stereo unspecified) 54.5%, O=C(O)CCn1cc(/C=C/C(=O)c2ccc(Cl)cc2)c(-c2cccc(Br)c2)n1 56.8%, COC(=O)N/N=C/c1cn(CCCOc2ccc(C)cc2)c2ccccc12 64.9%, OC(CNCc1ccc(Cl)c(Cl)c1)c1ccccc1 (stereo unspecified) 73.9%
